Among the data in PubChem BioAssay (EPA / NIEHS) are outcome and AC50 values, retold here.

Usually AC50 stands for the concentration at which the activity in the assay is half-maximal.

Records with an inconclusive call do not appear. Active and inactive are the calls of the source. The calls were made as follows: active = hit-call score of the fitted dose curve at least 0.9, where 1 is the maximum; inconclusive = response in the unintended direction; inactive = score below 0.9.

Sequence of human Norepinephrine Transporter (NET), SLC6A2 (gene 6530) (P23975 whole entry, looked up): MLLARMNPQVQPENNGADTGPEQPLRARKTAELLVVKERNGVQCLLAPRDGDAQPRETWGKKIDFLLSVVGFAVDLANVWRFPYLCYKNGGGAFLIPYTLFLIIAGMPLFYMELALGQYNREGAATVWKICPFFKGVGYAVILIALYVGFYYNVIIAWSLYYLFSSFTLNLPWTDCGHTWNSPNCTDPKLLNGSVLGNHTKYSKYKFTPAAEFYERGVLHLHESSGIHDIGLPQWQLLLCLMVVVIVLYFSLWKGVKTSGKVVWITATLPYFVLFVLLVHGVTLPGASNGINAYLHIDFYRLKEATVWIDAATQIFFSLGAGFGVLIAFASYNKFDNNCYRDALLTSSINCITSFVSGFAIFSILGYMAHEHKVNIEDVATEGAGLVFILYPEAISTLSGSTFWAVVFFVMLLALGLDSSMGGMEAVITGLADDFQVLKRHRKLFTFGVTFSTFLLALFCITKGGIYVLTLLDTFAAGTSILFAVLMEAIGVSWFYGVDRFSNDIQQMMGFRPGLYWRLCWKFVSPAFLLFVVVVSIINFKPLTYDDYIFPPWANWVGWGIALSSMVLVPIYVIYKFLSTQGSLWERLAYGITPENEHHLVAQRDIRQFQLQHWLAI

The target of this assay is human Norepinephrine Transporter (NET), SLC6A2 (gene 6530) (UniProt P23975). The assay is described as follows: NVS_TR_hNET: NovaScreen (NVS) Transporter Assay for human Norepinephrine Transporter (NET) (AID 2283377).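 Also: cell-free membrane protein extracted from CHO cells expressing human NET.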 As to the method:
NVS_TR_hNET is a biochemical, single-readout assay that uses extracted gene-proteins from CHO in a cell-free assay. Measurements were taken 1 hour after chemical dosing in a 96-well plate.NVS_TR_hNET is one of one assay component(s) measured or calculated from the NVS_TR_hNET assay. It is designed to make measurements of radioligand binding, a form of binding reporter, as detected with scintillation counting signals by Filter-based radiodetection technology.Data from the assay component NVS_TR_hNET was analyzed into 1 assay endpoint. This assay endpoint, NVS_TR_hNET, was analyzed in the positive analysis fitting direction relative to DMSO as the negative control and baseline of activity. Using a type of binding reporter, loss-of-signal activity can be used to understand changes in the binding as they relate to the gene SLC6A2. Furthermore, this assay endpoint can be referred to as a primary readout, because the performed assay has only produced 1 assay endpoint. To generalize the intended target to other relatable targets, this assay endpoint is annotated to the transporter intended target family, where the subfamily is neurotransmitter transporter.
Binding assays used specific radioligands (tritiated, iodinated) with non-radioactive competitive displacement ligands in agonist or antagonist protocols (as indicated) and various reference compounds and inhibitors to titrate specific binding to receptors and transporters. Most enzyme assays (CYPs, kinases, phosphatases, proteases, HDACs) used recombinant protein and specific substrates (fluorescence mostly, some colorimetric and radioactive) and inhibitors, followed by a biochemical separation of substrate and product. All assays for the biochemical HTS were initially run in duplicate at a single concentration (10 uM for CYP450 assays and 25 uM for all others). […] Each assay was run with positive and negative controls, and concurrent controls on every plate. The follow-up (secondary) screen tested active chemical-pairs in concentration series, as well as a few additional assays not tested in the primary screen, some selected negative inactives, and several cases re-run in the concentration series for confirmatory purposes.
In the case of `Cc1cc(C)c(C(=O)P(=O)(c2ccccc2)c2ccccc2)c(C)c1`, the result was inactive.
For the compound `Cc1ccc2c(c1N)C(=O)c1ccccc1C2=O`, the concentration at half-maximal activity (AC50) was 12.2 µM (active).
Consider `O=c1ssc(Cl)c1Cl`, for which the AC50 is 18.3 µM (active).
In the case of `CCC1(c2ccccc2)C(=O)N=C(O)NC1=O` (stereo not drawn), the compound was called inactive.
In the case of `CC(C)Nc1ccc(Nc2ccccc2)cc1`, the AC50 was 2.93 µM (active).
For the compound `Oc1ccc(I)cc1`, the concentration at half-maximal activity (AC50) was 19.8 µM (active).
Same read-out and setting: for `Nc1ccc2ccccc2c1` the value was 5.64 µM (active).
`O=[N+]([O-])c1ccc(Cl)c(Cl)c1`: the result was inactive.
Take `c1ccc2c(c1)Nc1ccccc1S2`: the AC50 is 6.58 µM (active).
The same measure, in the same setting: with `CCC(C)(C)c1ccc(O)cc1` the figure was 16.1 µM (active).
Take `CC1(C)CN=C(NN=C(/C=C/c2ccc(C(F)(F)F)cc2)/C=C/c2ccc(C(F)(F)F)cc2)NC1`: the AC50 was 1.6 µM (active).
`Oc1ccccc1Br`: the compound was classed as inactive.
Take `N#Cc1c(-c2ccc(Cl)cc2)[nH]c(C(F)(F)F)c1Br`: the AC50 is 16.4 µM (active).
